For orientation: AC50 means the concentration at which the activity in the assay is half-maximal.

SMILES strings stand for the structures. Inconclusive results are not listed. The source made the active and inactive calls. How the source made its calls: active means hit-call score of the fitted dose curve at least 0.9, where 1 is the maximum; inconclusive means response in the unintended direction; inactive means score below 0.9.

Outcome and AC50 data for 38 compounds are collected here from PubChem BioAssay (EPA / NIEHS).

This assay can be described thus: ACEA_ER_AUC_viability: ACEA Biosciences xCELLigence Real-Time Cell Analysis on Estrogen Receptor Agonism for Viability (AID 2283782).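 Further: hit means loss of impedance signal meaning reduced cell growth or viability.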 The gist of the method:
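T-47D; phenol red-free RPMI1640 + 10% CS-FBS; 8 conc., 1:4 serial, max 100 uM final, ≤0.5% DMSO; n = 2; continuous exposure; impedance monitored to 80 h post-dose; AUC vs DMSO.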
Take `O=[N+]([O-])c1cc(N(CCO)CCO)ccc1NCCO`: the compound was classed as inactive. Take `CC(=O)CCC=C(C)CCC=C(C)C`: the AC50 was 63.6 µM (active).

Take `CC/C=C\CCOC(C)OCC` (stereo not drawn): the compound was called inactive.

With `CCCCC/C=C\C=C\C(=O)OCC`, the half-maximal activity concentration (AC50) was 80.8 µM (active).

With `CC(C)OB(OC(C)C)OC(C)C`, the outcome was inactive. For `C=CC(=O)OCC(CO)(COC(=O)C=C)COC(=O)C=C`, the AC50 was 2.64 µM (active). Still for that read-out and setting: the figure for `C=C/C(C)=C/C/C=C(\C)CCC=C(C)C` is 89.9 µM (active). Take `Brc1cc(Br)cc(Br)c1`: the compound was classed as inactive. Take `C=CCS(=O)(=O)O`: the compound was called inactive. For the compound `O=C(Nc1cccc(Cl)c1)OCC#CCCl`, the AC50 is 56.3 µM (active). Same read-out and setting: to `O=S1(=O)CC(Cl)(Cl)C(Cl)(Cl)C1` belongs 1.42 µM (active); to `CC1=CC(=O)[C@H]2C[C@@H]1C2(C)C`, 31 µM (active). For the compound `CCOC(=O)CC1(C)OCC(C)O1` (stereo not drawn), the compound was called inactive. On the same count and under the same terms, to `C=C1CC/C=C(\C)CC[C@@H]2[C@@H]1CC2(C)C` belongs “inactive”.

For the compound `CCCCCCCCCCCCCC(=O)OCC`, the AC50 is 50 µM (active). Consider `CCOC(=O)CCCCCCCCC(=O)OCC`, for which the result was inactive. For the compound `C=CCOC(=O)/C=C\C(=O)OCC=C`, the AC50 is 94.9 µM (active).

`O=C(O)c1ccc(C(=O)O)c(C(=O)O)c1`: the outcome was inactive.

On to `ClCCOCCOCCCl`, for which the call was inactive. For `CC1=CC(O)CC(C)(C)C1` (stereo not drawn), the AC50 was 71.8 µM (active). With `CN(C)c1ccc(C=O)cc1`, the compound was called inactive.

As for `O=C1OCc2ccccc21`, the compound was called inactive. Turning to `CCCCOCCOC(=O)c1ccccc1C(=O)OCCOCCCC`, the outcome was inactive. Consider `Cc1cc(O)c(C)c(C)c1O`, for which the AC50 is 76.1 µM (active). For `CCCCCCCCCCCCOC(C)=O`, the call was inactive. As to `[Cu+]`, the call was inactive. As for `C=C(C)C(=O)OCCOCCOC(=O)C(=C)C`, the AC50 was 21.2 µM (active). As to `CCCCCCCC1CCCC1=O` (stereo not drawn), the outcome was inactive. Still for that read-out and setting: to `CC1(C)CC(=O)CC(C)(C)N1` belongs “inactive”; to `CC(=O)OCC=C(C)CCC=C(C)CCC=C(C)C`, “inactive”.

In the case of `C=C1CC[C@H]2O[C@]2(C)CC[C@@H]2[C@@H]1CC2(C)C`, the compound was called inactive. Consider `CCC=C(C)C=O`, for which the compound was called inactive.

For the compound `O=C(O)c1cc(C(=O)O)c(C(=O)O)cc1C(=O)O`, the result was inactive. As to `C=C(C)C(=O)OCCC(F)(F)C(F)(F)C(F)(F)C(F)(F)C(F)(F)C(F)(F)C(F)(F)C(F)(F)F`, the outcome was inactive. `CCCCOC(=O)C(C)OC(=O)CCC` (stereo not drawn): the result was inactive. For `CCCCCCCCCCCCCCCCCC(=O)OCCCCCCCCCCCCCC(C)C`, the AC50 is 77 µM (active).

In the case of `CC(CO)c1ccccc1` (stereo not drawn), the outcome was inactive. Still for that read-out and setting: to `C=COCC1CCC(COC=C)CC1` (stereo not drawn) belongs “inactive”.
